Data taken from PubChem BioAssay AID504339 (National Center for Advancing Translational Sciences (NCATS), 2011).
Hit rate of the full screen: of about 390,000 compounds, about 17,000 (4.4%) were called active. About 8% were inconclusive and are not listed. What follows is part of a selection rich in actives, with near analogues and random picks from the rest. Unmarked numbers belong to inactive results. Calls follow the shape of the dose curve; as a rule, active = well fitted inhibition curve with a large enough effect; inconclusive = small, poorly fitted or top-dose-only effect; inactive = no such curve, though single readings can be large or run the other way.

The compounds below were run against Lysine-specific demethylase 4A (Homo sapiens) (UniProt O75164) (assay: qHTS Assay for Inhibitors of JMJD2A-Tudor Domain). Conditions: AlphaScreen JMJD2A-Tudor / H3K4me3 peptide binding; series mostly up to 114 µM; activity change, negative = inhibition: at the top concentration.
% is scaled to controls: 0 for no effect and ±100 for the full control effect; potency is read from the fitted curve at half-maximal effect.
Also: nearly all actives have a fitted effect of over 50% in size.

Sequence of Lysine-specific demethylase 4A (Homo sapiens) (O75164 whole entry, looked up, the tested form may be a part): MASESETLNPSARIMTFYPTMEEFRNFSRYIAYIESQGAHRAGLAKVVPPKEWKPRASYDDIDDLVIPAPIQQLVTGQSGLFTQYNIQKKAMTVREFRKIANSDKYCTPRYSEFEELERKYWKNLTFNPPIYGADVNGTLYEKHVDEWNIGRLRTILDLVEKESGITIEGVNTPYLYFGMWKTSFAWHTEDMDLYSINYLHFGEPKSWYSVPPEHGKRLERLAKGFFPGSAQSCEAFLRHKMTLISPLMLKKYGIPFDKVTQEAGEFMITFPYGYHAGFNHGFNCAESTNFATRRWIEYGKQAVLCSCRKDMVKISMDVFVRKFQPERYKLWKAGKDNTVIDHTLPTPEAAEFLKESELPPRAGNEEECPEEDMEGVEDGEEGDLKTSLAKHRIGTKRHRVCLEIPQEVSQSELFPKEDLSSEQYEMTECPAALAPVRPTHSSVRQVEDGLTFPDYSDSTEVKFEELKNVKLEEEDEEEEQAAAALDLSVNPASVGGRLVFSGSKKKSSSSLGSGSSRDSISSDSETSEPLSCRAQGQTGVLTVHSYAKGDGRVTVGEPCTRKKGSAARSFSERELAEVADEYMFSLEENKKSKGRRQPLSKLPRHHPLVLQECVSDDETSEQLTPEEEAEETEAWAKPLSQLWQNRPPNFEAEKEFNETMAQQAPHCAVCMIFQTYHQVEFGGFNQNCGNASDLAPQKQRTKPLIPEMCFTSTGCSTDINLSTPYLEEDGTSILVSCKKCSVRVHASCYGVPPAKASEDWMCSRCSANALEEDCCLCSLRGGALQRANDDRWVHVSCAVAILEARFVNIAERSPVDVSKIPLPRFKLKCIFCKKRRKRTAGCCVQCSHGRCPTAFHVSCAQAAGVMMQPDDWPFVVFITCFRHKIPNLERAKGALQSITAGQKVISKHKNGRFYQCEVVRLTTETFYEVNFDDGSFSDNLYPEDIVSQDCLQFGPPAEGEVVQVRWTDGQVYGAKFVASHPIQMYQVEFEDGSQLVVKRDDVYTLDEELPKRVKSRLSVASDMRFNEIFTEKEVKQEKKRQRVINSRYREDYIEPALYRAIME

| Structure (SMILES) | activity change, negative = inhibition | Potency |
| --- | --- | --- |
| Cc1ccc(C)c(N2CCN(C(=O)Cn3ncc4c(=O)oc5ccc(C)cc5c43)CC2)c1 | -6.62% | – |
| O=C(CSc1nc(=O)n(Cc2cccnc2)c2c1CCC2)Nc1ccc(F)cc1F | -1.3% | – |
| Cc1ccc(C(=O)Nc2ccccc2F)cc1S(=O)(=O)N1CCOCC1 | 2.94% | – |
| c1ccc(-c2ccccc2OCCN2CCCCC2)cc1 | – | 8.91 µM (active) |
| O=C1C(F)N([S+](=O)([O-])c2ccc3c(c2)OCCO3)CCN1[S+](=O)([O-])c1c(F)cccc1F (stereo unspecified) | -12.3% | – |
| Cc1cc(C)c(OCC(=O)N(Cc2cccs2)C2CCS(=O)(=O)C2)c(C)c1 (stereo unspecified) | -18.9% | – |
| COc1ccc(CNCCCNCc2ccc(OC)c(OC)c2)cc1OC | -8.97% | – |
| CCOc1ccccc1NC(=O)C1=C(C)Nc2ncnn2C1c1ccc(NC(C)=O)cc1 (stereo unspecified) | -9.27% | – |
| Cc1ccc2c(c1)C1CN(C)CCC1N2S(=O)(=O)c1cccc(F)c1 (stereo unspecified) | -12.8% | – |
| O=C(COC(=O)CSc1ccccc1)Nc1ccc(F)cc1F | 5.56% | – |
| Cc1ccccc1CNC(=O)CSc1nnc(C)c2c(C)n(-c3ccccc3)nc12 | -0.345% | – |
| O=C(NC1CC(=O)N(c2ccc(F)cc2)C1)C1CCCCC1 (stereo unspecified) | -5.84% | – |
| COc1cc(OC)c(C(=O)Nc2ccc(N(C)C)cc2)cc1OC | – | 79.4 µM (active) |
| CCOC(=O)c1c(NC(=O)/C=C/c2ccc(OC)cc2)sc2c1CCC(C)C2 (stereo unspecified) | 6.21% | – |
| COc1ccc(-c2nc(SCC(=O)N3CCOCC3)n[nH]2)cc1 | -4.35% | – |
| Cn1c(=O)c2c(nc(SCC(=O)Nc3ccc(F)cc3)n2Cc2ccc(Cl)cc2)n(C)c1=O | -12.7% | – |
| COc1ccc([C@H]2CC(=O)C=C(c3ccc(C)cc3)C2)cc1 | 4.23% | – |
| Cc1csc(NC(=O)CN2CCCCCC2)n1 | – | 1.58 µM (active) |
| N#C/C(=C/c1ccc(N2CCOCC2)o1)C(=O)N1CCOCC1 | -31.8% | – |

| Structure (SMILES) | activity change, negative = inhibition | Potency |
| --- | --- | --- |
| COC(=O)c1cc(NC(=O)c2cnc(SC)nc2-c2ccccc2)cc(C(=O)OC)c1 | -3.53% | – |
| CC1CCCN(S(=O)(=O)c2ccc3[nH]c(=O)cc(C(=O)NCCc4ccc(Cl)cc4)c3c2)C1 (stereo unspecified) | -6.12% | – |
| CCOc1ccc(CNC(=O)c2cc(-c3ccc(Cl)s3)nc3ccccc23)cc1 | -6.83% | – |
| Cc1cccc2nc(-c3ccc(Cl)s3)c(Nc3ccc4c(c3)OCCO4)n12 | – | 31.6 µM (active) |
| O=S(=O)(c1ccc2nc(NCc3ccccc3Cl)ccc2c1)N1CCCCC1 | -26% | – |
| CN1C(=O)c2ccccc2Sc2ccc(NC(=O)Cc3ccc(Cl)cc3)cc21 | -28.3% | – |
| CCCn1c(=N)n(CC(O)COc2ccccc2OC)c2ccccc21 (stereo unspecified) | -15.5% | – |
| Cc1nc(Cl)c(C#N)c2c1CCCC2 | -0.685% | – |
| CN1CCN(c2ccc(S(=O)(=O)N3CCOCC3)cc2NC(=O)CCc2ccccc2)CC1 | -9.18% | – |
| CC(=O)N1CCCc2cc(S(=O)(=O)Nc3ccc(Cl)cc3F)ccc21 | -28.7% | – |
| CCOc1c(Br)cc(/C=C2\C(=O)N(CCC#N)N=C2C)cc1OC | -2.14% | – |
| Cc1ccc(-n2c(N)c(C(=O)N3CCOCC3)sc2=S)c(C)c1 | – | 35.5 µM (active) |
| COc1ccc(CNC(=O)c2cc3cccc(OC)c3oc2=O)cc1 | -2.61% | – |
| CCOc1ccc(CCNC(=O)c2csc3c2CCCCC3)cc1 | -11.6% | – |
| COc1cccc(CNCCSc2nnnn2C)c1OCc1ccccc1Cl | -2.24% | – |
| C=CCC(Nc1ccccc1)c1cccc(OC)c1OC (stereo unspecified) | 28.4% | – |
| COc1ccc(N2CCN(C(=O)CSc3nc4cc(OC)c(OC)cc4cc3C#N)CC2)cc1 | – | 56.2 µM (active) |
| Cc1cc(-c2n[nH]c(=S)n2/N=C/c2ccco2)n[nH]1 | – | 3.98 µM (active) |
| O=C(CSc1ncc(CO)n1Cc1ccc(F)cc1)NCc1ccco1 | -12.1% | – |

| Structure (SMILES) | activity change, negative = inhibition | Potency |
| --- | --- | --- |
| Cc1cc(C)c2oc(C(=O)Nc3ccc(S(=O)(=O)N4CCCCCC4)cc3)cc(=O)c2c1 | -16.3% | – |
| Cc1ccc(S(=O)(=O)N2CCN(c3ccccc3)CC2)cc1C | -21.2% | – |
| COc1ccccc1C(=O)NCCn1cc(SCc2ccccc2Cl)c2ccccc21 | – | inactive |
| COc1ccc2c(c1)c(=O)c(S(=O)(=O)c1ccc(F)cc1)cn2CC(=O)Nc1ccc(C)cc1C | -15.6% | – |
| COc1ccc(OCCCCN2CCC(C)CC2)cc1 | – | 20 µM (active) |
| COc1ccc2c(C)c(CCC(=O)NCc3ccc(OC)c(OC)c3)c(=O)oc2c1 | -14.2% | – |
| CCn1c(SCC(=O)Nc2nc(C)cs2)nnc1C(C)NC(=O)c1ccccc1 (stereo unspecified) | – | 79.4 µM (active) |
| O=C(Nc1ccccc1)O/N=C1\CCCCC1c1ccc([N+](=O)[O-])cc1[N+](=O)[O-] (stereo unspecified) | -16.2% | – |
| CCc1ccc(NC(=O)Cn2c(=O)n(CCC(=O)NCc3ccc4c(c3)OCO4)c(=O)c3ccccc32)cc1 | -9.21% | – |
| COc1ccc(C2C(C#N)=C(N)N(c3ncn[nH]3)C3=C2C(=O)CCC3)cc1 (stereo unspecified) | -18% [at 11.4 µM] | – |
| COc1ccc(N=Nc2c(-c3ccc(OC)cc3)[nH]oc2=O)cc1 | -21.8% | – |
| Cc1cccc(NC(=O)CSc2nc3c([nH]c4ccccc43)c(=O)n2-c2cc(C)cc(C)c2)c1 | -2.26% | – |
| O=C(N/N=C/c1ccc(Cl)cc1)c1nc2ccc([N+](=O)[O-])cc2c(=O)[nH]1 | – | 28.2 µM (active) |
| CCC(CC)c1nn2cc(-c3ccccc3)nc2s1 | 33.3% | – |
| COCCCn1c(SCC(=O)NC2CCCC2)nnc1-c1ccccc1 | -8.42% | – |
| CN(C(=O)CSc1nc2ccccc2n1Cc1ccccc1C#N)c1ccccc1 | -17.2% | – |
| COc1cccc(CNC(=O)CSc2c3c(nc4cc(Cl)ccc24)CCCC3)c1 | 0.331% | – |
| O=C(CSc1nc2nccnc2c(=O)n1CCc1c[nH]c2ccccc12)Nc1ccccc1F | -7.57% | – |
